The values that follow come from PubChem BioAssay AID1053125 (Broad Institute, 2014).

Results with a measured potency or affinity are listed apart. Activity calls are given as the source filed them.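 The calls were made as follows: active = viability loss whose fitted half-maximal concentration is at most twice the top valid tested dose; inconclusive = flat curve with 30 to 70% loss, or poor fit; inactive = the rest.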

This test in a line: viability loss in HepG2 liver cells – cell-based, ATP luminescence, cherry-pick, set 6, cytotoxicity control, dose response (AID 1053125).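 Also: negative values mean loss of viability signal.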 Particulars: ATP luminescence (CellTiter-Glo), 72 h; series mostly up to 26 µM; activity change, negative = cytotoxicity: at the top concentration. (In general: In ATP-based viability assays light output follows the ATP content of the culture.)
For `CC1CCN(S(=O)(=O)N2CCC(C(=O)NC3CCCC3)CC2)CC1`, the “activity change, negative = cytotoxicity” value is -3.91% (inactive).
Consider `O=C(Nc1ccc(-c2ccco2)cc1)C1CCCN(Cc2ccco2)C1` (stereo not given), for which the “activity change, negative = cytotoxicity” value was -14.2% (inactive).
Next, `N#Cc1c(NCCCO)nc(NCc2ccccc2)c2c1CCN(Cc1ccccc1)C2`: -14.7% (inactive).
To `COc1ccccc1OCc1ccc(C(=O)N(C)c2ccccc2)o1` belongs 3.98% (inactive); to `CCCCn1nc(NC(=O)c2cccs2)c2cc3cc(OC)ccc3nc21`, -14% (inactive).
Next, `CN1c2ccc(Cl)cc2C(=O)NC1C1CC=CCC1` (stereo not given): -1.75% (inactive); `COc1ccc(C2C(C#N)=C(N)Oc3cc(O)ccc32)cc1Cl` (stereo not given): -4.61% (inactive).
In the case of `[O-]/[N+](=C/c1ccccc1)c1ccccc1`, the “activity change, negative = cytotoxicity” value is 18.8% (inactive).
Next, `CC(=O)c1cc2ccc(O)cc2oc1=O`: -4.29% (inactive); `COc1ccc(CCNC(=O)CSc2cn(Cc3cccc(C)c3)c3ccccc23)cc1OC`: 30.9% (inactive); `CC(=O)Oc1ccc(C(=O)Nc2cc(C)on2)cc1`: -19.6% (inactive).
To `O=[N+]([O-])c1cccc(Nc2c3ccccc3nc3ccccc23)c1` belongs -17.4% (inactive); to `CC1=C(C(=O)N2CCN(c3cc(C)ccc3C)CC2)C2(CCCCC2)OC1=O`, -6.7% (inactive); to `O=C(CCCn1c(=O)c2sccc2n(Cc2cc(=O)n3ccccc3n2)c1=O)NCc1ccco1`, -8.29% (inactive).
Next, `N=c1oc2cc(O)ccc2cc1C(=O)Nc1nc2ccccc2s1`: -0.66% (inactive); `O=C(NCc1nnnn1-c1ccc(Cl)cc1)C1CC(=O)N(c2ccc(F)cc2)C1` (stereo not given): -2.53% (inactive).
In the case of `COc1cccc2c(=O)c3c(cnn3C)n(C)c12`, the “activity change, negative = cytotoxicity” value was -1.18% (inactive).
To `O=C(NNc1cc(N2CCCC2)nc(N2CCCC2)n1)c1ccc([N+](=O)[O-])cc1` belongs -4.33% (inactive).
Next, `O=c1[nH]c(Nc2ccccc2Cl)cc2ccccc12`: 28.1% (inactive); `O=C(O)c1ccc(-c2ccc(/C=C3\NC(=O)N(Cc4ccc(Cl)cc4)C3=O)o2)cc1`: 9.07% (inactive); `Cc1ccc2[nH]c3ccccc3c(=O)c2c1`: -13.1% (inactive).
Next, `CCc1ccccc1S(=O)(=O)Cc1ccc(C(=O)N2CCN(c3ccccc3OC)CC2)o1`: 12.5% (inactive).
As for `CCN(CC)c1ccc2c(C)c(Cl)c(=O)oc2c1`, the “activity change, negative = cytotoxicity” value was -0.392% (inactive).
For `O=C(COC(=O)c1cc(S(=O)(=O)N2CCCCC2)ccc1N1CCOCC1)c1ccccc1Cl`, the “activity change, negative = cytotoxicity” value was -11.1% (inactive).
To `COCCNC(=S)N/N=C/c1ccc(-c2ccc([N+](=O)[O-])cc2)o1` belongs -8.06% (inactive).
Next, `O=C(O)c1cccc(Nc2nc(-c3cc4ccccc4oc3=O)cs2)c1`: 1.67% (inactive).
Next, `CCOCCCNc1nc2nc3ccc(C)cn3c(=O)c2cc1C(=O)NCC1CCCO1` (stereo not given): -3.61% (inactive); `CCc1nnc(NC(=O)c2ccc(-c3ccccc3F)o2)s1`: -17% (inactive); `CC(=O)Oc1ccc2cc(-c3nc4ccccc4n3C)c(=O)oc2c1`: 4.27% (inactive).
On to `O=c1oc2cc(O)ccc2cc1S(=O)(=O)c1ccccc1`, for which the “activity change, negative = cytotoxicity” value is -3.94% (inactive).
To `O=C(O)c1[nH]c2ccccc2c1C(c1cc(Br)ccc1O)c1c(C(=O)O)[nH]c2ccccc12` belongs -3.21% (inactive); to `COc1ccc(C2CC(c3cccs3)=NN2c2nc(C)c(C(C)=O)s2)cc1OC` (stereo not given), -14.8% (inactive).
Next, `Cc1noc(C)c1-c1ccc(C(=O)NCCc2ccccc2)c2occc12`: -14.3% (inactive).
Consider `Cc1ccc(S(=O)(=O)c2cc3c(=O)n4ccccc4nc3n(C)c2=N)cc1`, for which the “activity change, negative = cytotoxicity” value was -2.57% (inactive).
To `CN(C)/C=C/C(=O)c1c(F)cccc1F` belongs 12% (inactive).
